The text below walks through data of PubChem BioAssay (EPA / NIEHS).

One may read the AC50 as the concentration giving half of the maximal activity seen.

Inconclusive results are not listed. Active and inactive are the calls of the source. The calls were made as follows: active = hit-call score of the fitted dose curve at least 0.9, where 1 is the maximum; inconclusive = response in the unintended direction; inactive = score below 0.9.

Experiment [1] has as its target human Serotonin, 5-Hydroxytryptamine Receptor 7 (5HT7), HTR7 (gene 3363) (UniProt P34969). Kind of experiment: NVS_GPCR_h5HT7: NovaScreen (NVS) G Protein-Coupled Receptor Assay for human Serotonin, 5-Hydroxytryptamine Receptor 7 (5HT7) (AID 2283255).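 Also: hits reduce specific radioligand binding relative to DMSO.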 In a few lines: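 Filter-bound radioactivity counted after 1 h, with loss of specific radioligand binding fitted against DMSO. Membrane protein came from CHO cells expressing human 5HT7. Chemicals were tested first at 25 uM in duplicate, then in concentration series if active.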

The target in experiment [2] is human Adrenergic, Beta 3 Receptor (Adrb3), ADRB3 (gene 155) (UniProt P13945). In words: NVS_GPCR_hAdrb3: NovaScreen (NVS) G Protein-Coupled Receptor Assay for human Adrenergic, Beta 3 Receptor (Adrb3) (AID 2283262). The procedure, abridged:
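A cell-free filter binding assay read by scintillation counting, with displacement of a specific radioligand measured after 1 hour. The receptor source was SK-N-MC extracts (cells pretreated with isoproterenol and 8-bromo-cAMP). Compounds were first tested at 25 uM in duplicate and then in concentration series.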

For experiment [3], the target named is human Histamine 1 Receptor (H1), HRH1 (gene 3269) (UniProt P35367). In words: NVS_GPCR_hH1: NovaScreen (NVS) G Protein-Coupled Receptor Assay for human Histamine 1 Receptor (H1) (AID 2283268). The procedure, abridged:
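Filter-based scintillation detection of radioligand binding to human H1, 1 h incubation; chemicals screened in duplicate at 25 uM, then concentration-response; signal loss relative to DMSO taken as activity.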

Experiment [4] has as its target human Adrenergic, Alpha 2A Receptor (Adra2A), ADRA2A (gene 150) (UniProt P08913). In words: NVS_GPCR_hAdra2A: NovaScreen (NVS) G Protein-Coupled Receptor Assay for human Adrenergic, Alpha 2A Receptor (Adra2A) (AID 2283257). The procedure, abridged:
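Displacement of a specific radioligand from HT29 membrane protein was counted by filter scintillation after 1 h. Compounds were screened in duplicate at 25 uM, and actives were retested in concentration series. Fitting was positive-direction against DMSO.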

The target of experiment [5] is human Dopamine Receptor D4.4 (DRD4.4), DRD4 (gene 1815) (UniProt P21917). Kind of experiment: NVS_GPCR_hDRD4.4: NovaScreen (NVS) G Protein-Coupled Receptor Assay for human Dopamine Receptor D4.4 (DRD4.4) (AID 2283264). The procedure, abridged:
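Filter-binding assay with a tritiated or iodinated ligand, cell-free receptor prepared from CHO, 1 hour. Loss of bound radioactivity versus DMSO; single 25 uM duplicate screen, then concentration-response for actives.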

The target of experiment [6] is human Adenosine A2a Receptor (AdoRA2a), ADORA2A (gene 135) (UniProt P29274). In words: NVS_GPCR_hAdoRA2a: NovaScreen (NVS) G Protein-Coupled Receptor Assay for human Adenosine A2a Receptor (AdoRA2a) (AID 2283256). The procedure, abridged:
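Compounds screened in duplicate at 25 uM, with actives followed up in concentration series, for displacement of a radioligand from HEK293-derived receptor protein. Bound counts read by filter scintillation at 1.5 hours, DMSO as baseline.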

In experiment [7] the target is Type-1 angiotensin II receptor (Homo sapiens) (UniProt P30556). In words: NVS_GPCR_hAT1: NovaScreen (NVS) G Protein-Coupled Receptor Assay for human Angiotensin II receptor type 1 (AT1) (AID 2283263). The procedure, abridged:
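Hits from a 25 uM duplicate screen (threshold e.g. 30% inhibition) were run in concentration-response with 50 uM top concentration. Displacement of specific radioligand from KAN-TS membrane preparations measured after 3 h by filter scintillation, DMSO as baseline.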

Experiment [8] has as its target Muscarinic acetylcholine receptor M1 (Homo sapiens) (UniProt P11229). Kind of experiment: NVS_GPCR_hM1: NovaScreen (NVS) G Protein-Coupled Receptor Assay for human Muscarinic, M1 Receptor (AID 2283270). The procedure, abridged: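 Actives from a duplicate 25 uM single-point screen were retested in concentration series. Binding measured as displacement of a radioligand from CHO-derived receptor preparation, 1 h incubation, filtration and scintillation counting, analysed as signal loss against DMSO.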

Experiment [9] has as its target Muscarinic acetylcholine receptor M3 (Homo sapiens) (UniProt P20309). In words: NVS_GPCR_hM3: NovaScreen (NVS) G Protein-Coupled Receptor Assay for human Muscarinic, M3 Receptor (AID 2283272). The procedure, abridged: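 Radioligand displacement binding on human M3 receptor in CHO-derived membranes, 1 h incubation, filter-based scintillation counting. Primary screen in duplicate at 25 uM; actives followed up in concentration series; loss of signal versus DMSO.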

The target of experiment [10] is Muscarinic acetylcholine receptor M2 (Homo sapiens) (UniProt P08172). Kind of experiment: NVS_GPCR_hM2: NovaScreen (NVS) G Protein-Coupled Receptor Assay for human Muscarinic, M2 Receptor (AID 2283273). The procedure, abridged:
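Radioligand competition binding, cell-free, receptor from CHO; 1 h incubation; scintillation detection. Primary testing at 25 uM in duplicate.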

Experiment [11] has as its target human Muscarinic, M4 Receptor, CHRM4 (gene 1132) (UniProt P08173). In words: NVS_GPCR_hM4: NovaScreen (NVS) G Protein-Coupled Receptor Assay for human Muscarinic, M4 Receptor (AID 2283274). In a few lines:
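Filter-based scintillation counting of radioligand bound to CHO-expressed human M4 preparations after 1 h; loss of signal fitted versus DMSO. Initial duplicate testing at 25 uM, concentration-response follow-up for actives.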

Experiment [12] concerns the target Muscarinic acetylcholine receptor M5 (Homo sapiens) (UniProt P08912). Kind of experiment: NVS_GPCR_hM5: NovaScreen (NVS) G Protein-Coupled Receptor Assay for human Muscarinic, M5 Receptor (AID 2283275). In a few lines:
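Chemicals passing a primary duplicate screen at 25 uM were run as singleton concentration series, maximum 50 uM. Displacement of a specific radioligand from CHO-extracted receptor was read by filter scintillation after 1 h, relative to DMSO.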

The target of experiment [13] is human Adrenergic, Alpha 2c Receptor (Adra2C), ADRA2C (gene 152) (UniProt P18825). Kind of experiment: NVS_GPCR_hAdra2C: NovaScreen (NVS) G Protein-Coupled Receptor Assay for human Adrenergic, Alpha 2c Receptor (Adra2C) (AID 2283259). The procedure, abridged: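 Screened first in duplicate at 25 uM, with actives then run as concentration series. Membranes from Sf9 cells were exposed for 1 h, and displacement of radioligand was counted after filtration, using DMSO as baseline.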

For experiment [14], the target named is D(1A) dopamine receptor (Homo sapiens) (UniProt P21728). Kind of experiment: NVS_GPCR_hDRD1: NovaScreen (NVS) G Protein-Coupled Receptor Assay for human Dopamine Receptor D1 (DRD1) (AID 2283269). In a few lines: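 Radioligand displacement binding on membranes/protein extracted from HEK293 expressing human D1, cell-free; read 1 h after dosing by filter-based scintillation counting. Primary screen in duplicate at 25 uM, actives followed up in concentration series; signal loss versus DMSO baseline.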

For experiment [15], the target named is human Endothelin Receptor Type A (ETA), EDNRA (gene 1909) (UniProt P25101). In words: NVS_GPCR_hETA: NovaScreen (NVS) G Protein-Coupled Receptor Assay for human Endothelin Receptor Type A (ETA) (AID 2283265). In a few lines: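 Binding of radioligand to membrane protein extracted from SH-SY5Y cells was read by filtration and scintillation after 3 h. Compounds were screened at 25 uM in duplicate, with hits followed up in singleton concentration series to 50 uM.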

Experiment [16] concerns the target human Dopamine Receptor D2 (DRD2), DRD2 (gene 1813) (UniProt P14416). In words: NVS_GPCR_hDRD2s: NovaScreen (NVS) G Protein-Coupled Receptor Assay for human Dopamine Receptor D2 (DRD2) (AID 2283266). In a few lines: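 Test compound (25 uM, duplicate in the primary screen; concentration series at follow-up) competed with radioligand for human DRD2 in CHO-derived membrane protein. Filter-based scintillation counting was done 1.5 hours after dosing, with loss of signal analysed against DMSO.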

The target in experiment [17] is human Adrenergic, Beta 1 Receptor (Adrb1), ADRB1 (gene 153) (UniProt P08588). Kind of experiment: NVS_GPCR_hAdrb1: NovaScreen (NVS) G Protein-Coupled Receptor Assay for human Adrenergic, Beta 1 Receptor (Adrb1) (AID 2283258). In a few lines:
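Membranes/protein extracted from human neuroepithelioma cells, radioligand competition binding read by filtration and scintillation 2 h post-dose. Single 25 uM duplicate screen, then concentration-response follow-up; DMSO as negative control.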

human Adrenergic, Alpha 2c Receptor (Adra2C), ADRA2C (gene 152), sequence (P18825 whole entry, looked up): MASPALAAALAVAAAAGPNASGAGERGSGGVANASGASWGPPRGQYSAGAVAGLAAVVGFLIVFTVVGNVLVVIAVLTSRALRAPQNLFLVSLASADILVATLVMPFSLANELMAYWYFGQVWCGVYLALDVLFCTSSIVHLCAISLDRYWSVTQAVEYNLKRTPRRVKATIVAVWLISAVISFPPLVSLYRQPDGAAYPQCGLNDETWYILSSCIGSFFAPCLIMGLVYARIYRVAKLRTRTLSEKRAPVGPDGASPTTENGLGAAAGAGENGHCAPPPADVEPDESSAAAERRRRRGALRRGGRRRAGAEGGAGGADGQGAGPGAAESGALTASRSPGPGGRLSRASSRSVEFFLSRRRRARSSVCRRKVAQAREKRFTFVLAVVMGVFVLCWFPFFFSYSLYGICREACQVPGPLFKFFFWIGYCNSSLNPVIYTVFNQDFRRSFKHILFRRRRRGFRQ
human Histamine 1 Receptor (H1), HRH1 (gene 3269), sequence (P35367 whole entry, looked up): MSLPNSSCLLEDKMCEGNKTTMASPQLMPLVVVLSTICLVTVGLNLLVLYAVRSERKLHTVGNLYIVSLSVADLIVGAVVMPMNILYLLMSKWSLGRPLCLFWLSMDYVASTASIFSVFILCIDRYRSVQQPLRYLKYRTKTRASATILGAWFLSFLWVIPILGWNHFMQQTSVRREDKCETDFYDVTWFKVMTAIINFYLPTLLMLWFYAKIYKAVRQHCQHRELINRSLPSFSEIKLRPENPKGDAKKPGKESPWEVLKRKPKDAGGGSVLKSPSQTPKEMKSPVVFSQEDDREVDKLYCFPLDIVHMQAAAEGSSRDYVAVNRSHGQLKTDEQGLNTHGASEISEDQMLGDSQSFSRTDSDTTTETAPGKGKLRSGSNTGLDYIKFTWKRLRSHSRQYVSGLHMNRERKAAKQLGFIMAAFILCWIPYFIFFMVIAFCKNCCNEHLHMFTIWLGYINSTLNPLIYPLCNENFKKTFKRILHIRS
Muscarinic acetylcholine receptor M2 (Homo sapiens), sequence (P08172 whole entry, looked up): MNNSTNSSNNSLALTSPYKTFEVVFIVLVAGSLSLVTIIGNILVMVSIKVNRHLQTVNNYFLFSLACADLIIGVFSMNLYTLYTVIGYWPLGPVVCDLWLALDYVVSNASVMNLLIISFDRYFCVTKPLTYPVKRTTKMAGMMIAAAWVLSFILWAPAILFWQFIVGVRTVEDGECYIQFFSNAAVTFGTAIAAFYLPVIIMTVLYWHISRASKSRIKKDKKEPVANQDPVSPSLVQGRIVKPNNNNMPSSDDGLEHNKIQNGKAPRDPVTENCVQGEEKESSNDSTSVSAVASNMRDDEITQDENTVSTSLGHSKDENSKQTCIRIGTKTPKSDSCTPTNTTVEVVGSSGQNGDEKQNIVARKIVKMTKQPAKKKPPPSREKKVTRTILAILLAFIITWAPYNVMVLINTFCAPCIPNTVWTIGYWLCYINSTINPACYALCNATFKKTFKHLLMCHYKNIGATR
human Muscarinic, M4 Receptor, CHRM4 (gene 1132), sequence (P08173 whole entry, looked up): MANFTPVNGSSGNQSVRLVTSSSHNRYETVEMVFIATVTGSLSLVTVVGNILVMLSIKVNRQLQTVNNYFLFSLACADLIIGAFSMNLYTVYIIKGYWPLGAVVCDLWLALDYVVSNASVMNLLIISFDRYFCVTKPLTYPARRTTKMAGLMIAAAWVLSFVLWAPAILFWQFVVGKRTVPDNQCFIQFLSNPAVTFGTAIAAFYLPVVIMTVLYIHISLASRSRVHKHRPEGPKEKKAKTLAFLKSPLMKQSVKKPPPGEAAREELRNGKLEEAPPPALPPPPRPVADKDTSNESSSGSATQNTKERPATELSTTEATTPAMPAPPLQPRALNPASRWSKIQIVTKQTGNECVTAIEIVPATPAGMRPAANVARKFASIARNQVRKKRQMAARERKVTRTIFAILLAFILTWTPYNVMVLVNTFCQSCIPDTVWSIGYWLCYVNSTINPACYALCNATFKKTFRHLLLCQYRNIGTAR
human Adrenergic, Alpha 2A Receptor (Adra2A), ADRA2A (gene 150), sequence (P08913 whole entry, looked up): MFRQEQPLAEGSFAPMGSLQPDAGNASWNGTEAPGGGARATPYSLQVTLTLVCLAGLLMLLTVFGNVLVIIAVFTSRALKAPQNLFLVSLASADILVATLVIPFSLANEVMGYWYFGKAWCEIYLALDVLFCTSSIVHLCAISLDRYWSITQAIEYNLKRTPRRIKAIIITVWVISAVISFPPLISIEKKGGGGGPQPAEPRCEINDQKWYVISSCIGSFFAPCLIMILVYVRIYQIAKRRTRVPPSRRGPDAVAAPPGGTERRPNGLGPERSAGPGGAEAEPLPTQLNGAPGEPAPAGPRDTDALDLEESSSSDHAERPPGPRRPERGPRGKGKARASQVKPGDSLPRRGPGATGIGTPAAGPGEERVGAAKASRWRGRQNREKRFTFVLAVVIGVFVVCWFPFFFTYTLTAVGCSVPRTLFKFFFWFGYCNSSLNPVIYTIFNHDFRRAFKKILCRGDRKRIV
Muscarinic acetylcholine receptor M1 (Homo sapiens), sequence (P11229 whole entry, looked up): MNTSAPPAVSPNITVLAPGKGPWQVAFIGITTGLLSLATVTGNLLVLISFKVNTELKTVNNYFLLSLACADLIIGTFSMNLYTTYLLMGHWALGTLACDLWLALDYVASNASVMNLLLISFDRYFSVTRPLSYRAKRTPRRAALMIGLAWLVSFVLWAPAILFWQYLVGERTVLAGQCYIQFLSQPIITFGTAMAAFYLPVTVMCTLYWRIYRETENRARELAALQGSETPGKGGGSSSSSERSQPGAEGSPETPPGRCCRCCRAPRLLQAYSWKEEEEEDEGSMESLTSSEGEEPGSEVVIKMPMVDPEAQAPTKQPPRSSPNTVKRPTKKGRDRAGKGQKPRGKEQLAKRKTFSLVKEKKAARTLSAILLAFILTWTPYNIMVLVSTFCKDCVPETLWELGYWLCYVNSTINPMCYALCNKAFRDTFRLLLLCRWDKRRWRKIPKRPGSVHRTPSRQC
D(1A) dopamine receptor (Homo sapiens), sequence (P21728 whole entry, looked up): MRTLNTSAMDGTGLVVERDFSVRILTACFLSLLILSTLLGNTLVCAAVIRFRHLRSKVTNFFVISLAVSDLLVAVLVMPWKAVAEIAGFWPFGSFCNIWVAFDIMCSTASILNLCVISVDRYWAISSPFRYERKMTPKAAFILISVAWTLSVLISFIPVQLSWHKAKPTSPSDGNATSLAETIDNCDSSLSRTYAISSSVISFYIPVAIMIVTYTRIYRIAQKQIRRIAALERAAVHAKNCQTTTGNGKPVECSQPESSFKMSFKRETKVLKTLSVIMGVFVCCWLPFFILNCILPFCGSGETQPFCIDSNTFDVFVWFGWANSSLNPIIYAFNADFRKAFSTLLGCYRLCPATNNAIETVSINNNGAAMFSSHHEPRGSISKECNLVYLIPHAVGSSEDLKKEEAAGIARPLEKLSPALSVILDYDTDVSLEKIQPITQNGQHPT
Muscarinic acetylcholine receptor M3 (Homo sapiens), sequence (P20309 whole entry, looked up): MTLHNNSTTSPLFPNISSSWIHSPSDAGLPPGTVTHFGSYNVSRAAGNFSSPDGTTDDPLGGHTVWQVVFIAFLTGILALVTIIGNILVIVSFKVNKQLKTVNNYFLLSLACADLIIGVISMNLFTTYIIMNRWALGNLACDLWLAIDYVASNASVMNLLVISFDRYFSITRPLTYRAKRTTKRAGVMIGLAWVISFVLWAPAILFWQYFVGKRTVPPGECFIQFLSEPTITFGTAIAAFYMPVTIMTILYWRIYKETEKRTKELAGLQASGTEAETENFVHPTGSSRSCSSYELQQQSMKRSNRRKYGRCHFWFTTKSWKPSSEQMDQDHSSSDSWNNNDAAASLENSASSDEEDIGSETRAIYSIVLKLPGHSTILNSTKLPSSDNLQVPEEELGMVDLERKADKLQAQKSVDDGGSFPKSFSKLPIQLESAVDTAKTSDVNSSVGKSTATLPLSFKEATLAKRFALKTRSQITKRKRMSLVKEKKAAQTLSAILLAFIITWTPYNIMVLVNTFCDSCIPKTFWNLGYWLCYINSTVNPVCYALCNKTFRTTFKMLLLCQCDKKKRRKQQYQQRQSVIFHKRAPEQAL
human Serotonin, 5-Hydroxytryptamine Receptor 7 (5HT7), HTR7 (gene 3363), sequence (P34969 whole entry, looked up): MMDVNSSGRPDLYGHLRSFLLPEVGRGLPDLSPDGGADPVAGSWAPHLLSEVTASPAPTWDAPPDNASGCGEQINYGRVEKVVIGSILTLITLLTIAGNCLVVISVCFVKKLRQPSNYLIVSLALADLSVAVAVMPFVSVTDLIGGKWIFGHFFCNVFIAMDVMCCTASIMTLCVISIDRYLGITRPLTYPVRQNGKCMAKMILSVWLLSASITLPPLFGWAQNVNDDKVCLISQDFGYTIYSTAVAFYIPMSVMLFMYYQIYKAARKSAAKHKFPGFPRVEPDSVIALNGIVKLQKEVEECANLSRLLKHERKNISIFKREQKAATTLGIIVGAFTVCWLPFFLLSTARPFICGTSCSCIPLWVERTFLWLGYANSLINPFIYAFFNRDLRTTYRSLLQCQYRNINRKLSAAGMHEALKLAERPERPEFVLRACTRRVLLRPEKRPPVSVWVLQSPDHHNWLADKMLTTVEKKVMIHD
Muscarinic acetylcholine receptor M5 (Homo sapiens), sequence (P08912 whole entry, looked up): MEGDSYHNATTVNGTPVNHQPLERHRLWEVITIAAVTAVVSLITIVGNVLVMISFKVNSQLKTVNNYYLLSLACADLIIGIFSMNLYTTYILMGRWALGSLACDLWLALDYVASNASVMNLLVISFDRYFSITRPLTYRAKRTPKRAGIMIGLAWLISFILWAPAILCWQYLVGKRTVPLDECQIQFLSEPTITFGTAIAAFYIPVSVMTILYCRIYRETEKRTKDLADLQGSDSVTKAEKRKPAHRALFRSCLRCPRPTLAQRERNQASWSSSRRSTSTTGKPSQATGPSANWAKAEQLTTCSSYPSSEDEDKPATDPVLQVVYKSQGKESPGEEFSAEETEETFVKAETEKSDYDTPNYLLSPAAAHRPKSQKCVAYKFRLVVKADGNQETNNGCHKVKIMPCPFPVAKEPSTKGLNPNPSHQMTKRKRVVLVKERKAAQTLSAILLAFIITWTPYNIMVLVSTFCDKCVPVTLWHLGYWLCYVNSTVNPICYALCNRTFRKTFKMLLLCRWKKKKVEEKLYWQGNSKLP

Consider `CCCCCCCCN(C)C`, for which the AC50 in experiment [1] is 6.63 µM (active). In addition, the compound was called inactive in experiment [2] and in experiment [3].
For the compound `O=C(NO)C1(NS(=O)(=O)c2ccc(Oc3ccc(F)cc3)cc2)CCOCC1`, the AC50 in experiment [4] and in [5] was 25 µM (active) in each case.
As for `Cc1nccn1-c1ccc(Sc2cccc(C3(C(N)=O)CCOCC3)c2)cc1`, the AC50 in experiment [6] is 4.51 µM (active); in experiment [8], 7.4 µM (active); in experiment [10] it was 6.6 µM (active); in experiment [11] it was 6.73 µM (active). Further, the compound was classed as inactive in [7], in [9] and in experiment [12].
`CCn1nc(C)c2c1C(=O)NCC(c1ccc(O)cc1)=N2`: the results for the AC50 in experiment [1] and in [6] were 25 µM (active) and 10.2 µM (active), respectively. For the same compound, the result in experiment [4], in [13], in [2], in experiment [3], in experiment [14] and in experiment [8] was inactive. Moreover, the compound was called inactive in experiment [10], in experiment [11] and in experiment [12].
In the case of `Cc1ncc([C@@H](CCCCCCc2ccc3c(n2)NCCC3)CC(=O)O)cn1`, the AC50 was 13.7 µM (active) in experiment [4], 16.2 µM (active) in experiment [13] and 19.2 µM (active) in experiment [10].
Consider `CC[C@H](C)C(=O)O[C@H]1C[C@H](O)C=C2C=C[C@H](C)[C@H](CC[C@@H](O)C[C@@H](O)CC(=O)O)[C@H]21`, for which, in experiment [15], the result was inactive.
For `c1ccc2cc3ccccc3cc2c1`, the compound was classed as inactive in experiment [3].
`COc1cc(C(C)C)c2c(c1)S(=O)(=O)N(COc1cc(=O)n3cccc(OCCN4CCCCC4)c3n1)C2=O`: the AC50 is 2.83 µM (active) in experiment [4]; 0.424 µM (active) in experiment [13]; 1.6 µM (active) in experiment [16]; 6.25 µM (active) in experiment [14]; 2 µM (active) in experiment [8]; 8.91 µM (active) in experiment [9]. The AC50 in experiment [10] is 0.681 µM (active); in [11], 3.98 µM (active); in [12], 3.71 µM (active).
With `O=S(=O)(O)c1ccc(N=Nc2c(O)ccc3cc(S(=O)(=O)O)ccc23)cc1`, the compound was called inactive in experiment [1], in [4], in experiment [9] and in experiment [11]. The AC50 in experiment [6] was 35 µM (active); in experiment [5], 32 µM (active); in experiment [16], 8.72 µM (active); in [14], 38.4 µM (active).
On to `CCN(CC)C(=S)SSC(=S)N(CC)CC`, for which the results for the AC50 in experiment [1] and in [17] were 13.5 µM (active) and 2.55 µM (active), respectively. Besides, in experiment [7], the result was inactive.
In the case of `CCCCCCCCCC`, the outcome in experiment [1], in experiment [6], in experiment [17], in [13], in experiment [16] and in experiment [14] was inactive. For the same compound, the outcome in experiment [10] and in [11] was inactive.
